Experimental findings from PubChem BioAssay AID624300 (Southern Research Specialized Biocontainment Screening …, 2012) are described below.

Broadly, the viability is a read-out of living cells in per cent, often relative to untreated cells.

The whole screen tested about 2,400 compounds, of which about 360 (15%) were called active.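 How the source made its calls: active means viability falls under 70% at one or more tested concentrations, taken as toxicity; inactive means viability stays over 70% at every dose.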 These entries were drawn from the full list. Measured potencies and affinities stand elsewhere.

A short description of the assay: viability loss in HeLa cells – cytotoxicity control for MgcRacGAP inhibitor project, dose response (AID 624300).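 Further: 100% = median of untreated control wells on the same plate.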 To be noted: CellTiter-Glo luminescence, 24 h; series mostly up to 100 µM; viability: at the top concentration. Background: In ATP-based viability assays light output follows the ATP content of the culture.
Turning to `COc1ccc(NCc2ccsc2)cc1`, the “viability” value was 112% (inactive). Regarding `COc1ccc(NC2CCCN(C(=O)CN3CCOC3=O)C2)cc1` (stereo unspecified), the “viability” value was 99.7% (inactive). Next, `CC1(C)CC(=O)C(C=Nc2ccc(N)cc2)=C(O)C1`: 107% (inactive); `COc1cc(/C=C/C(=O)OCC(=O)N2CC3(C)CC2CC(C)(C)C3)ccc1O` (stereo unspecified): 96% (inactive). On to `Cn1c(=O)[nH]c(=O)c2c1[nH]c(=S)n2CCCc1ccccc1`, for which the “viability” value is 101% (inactive). For `Cn1c(=O)c2[nH]c(=S)n(Cc3ccccc3)c2n(C)c1=O` the value was 92.9% (inactive). For `CN(C)c1ccc(NC(=S)NCC2CCCO2)cc1` (stereo unspecified) the value was 109% (inactive); for `Cc1sc2ccc3sccc3c2[n+]1C`, 94.5% (inactive); for `Cc1cc(N(C)C)ccc1N=Nc1ccc(N)cc1`, 96.7% (inactive). Consider `O=C(CN1CCN(c2ncccn2)CC1)N1CCCC1`, for which the “viability” value is 102% (inactive). Next, `CC(C)c1nc(SCC(=O)Nc2ccc(N(C)C)cc2)c2ccccc2n1`: 101% (inactive); `Cc1ccccc1SCC(=O)OCC(=O)Nc1ccc(N(C)C)cc1`: 107% (inactive); `Cc1nc2ccc(C(=O)Nc3ccc(N(C)C)cc3)cc2s1`: 105% (inactive). For `CCn1c(SCC(=O)Nc2ccc(N(C)C)cc2)nnc1-c1cccc(C)c1` the value was 98.4% (inactive); for `COc1cc(/C=N/NC(=O)CNc2n[nH]c(=O)[nH]c2=O)ccc1O`, 96.4% (inactive). For `CSc1ccc(CN2CCC(N3CC(C)OC(C)C3)CC2)cc1` (stereo unspecified) the value was 86.2% (inactive).

With `CCn1c(CSc2nc3ccccc3s2)nnc1SCC(=O)c1ccc(O)c(O)c1`, the “viability” value was 90% (inactive). For `C=CCn1c(SCC(=O)c2ccc(O)c(O)c2)nnc1-c1cccc(OC)c1` the value was 100% (inactive); for `CN(C)c1ccc(NS(=O)(=O)c2ccc(Cl)cc2)cc1`, 90.5% (inactive); for `CS(=O)(=O)N1CCN(C2C3CC4CC(C3)CC2C4)CC1` (stereo unspecified), 93.4% (inactive). For `O=C(N/N=C/c1ccc(O)cc1)c1cccc(C(F)(F)F)c1` the value was 90% (inactive); for `COc1cc(/C=N/NC(=O)c2ccc(-n3cccc3)cc2)ccc1O`, 106% (inactive). For `Fc1ccc(CN2CCN(C(c3ccccc3)c3ccccc3)CC2)cc1` the value was 102% (inactive); for `COc1cc(/C=N\NC(=O)c2ccc(Cn3nc([N+](=O)[O-])c(Cl)c3C)o2)ccc1O`, 92.3% (inactive); for `O=C(O)c1cc(N2C(=O)C=CC2=O)cc(N2C(=O)C=CC2=O)c1`, 107% (inactive). Take `Oc1ccc2c(ccc3[nH]cnc32)c1`: the “viability” value was 110% (inactive). With `Nc1ccc2[nH]c(=S)[nH]c2c1`, the “viability” value is 96.2% (inactive). For `Cc1ccc(Nc2n[nH]c(=S)s2)cc1` the value was 94.3% (inactive); for `COc1ccc(N2CCN(c3ccc(C(N)=O)cc3[N+](=O)[O-])CC2)cc1`, 95.6% (inactive); for `Cc1sc2ncnc(N(C)CCc3ccccn3)c2c1C`, 95% (inactive). Next, `CCOC(=O)c1c(C)[nH]sc1=S`: 97.5% (inactive); `CCN(CC)c1ccc(/C=N/O)cc1`: 99.6% (inactive). Next, `CCN(CC)c1ccc(NC(=O)Nc2ccccc2)cc1`: 99.7% (inactive); `CCN(CC)c1ccc(NC(=O)C2CCCC2)cc1`: 101% (inactive).

Take `CCN(CC)c1ccc(NC(=O)CSC(=O)c2ccccc2)cc1`: the “viability” value is 111% (inactive).

For `CCN(CC)c1ccc(/C=N/N2CCOCC2)c(O)c1`, the “viability” value is 109% (inactive). With `CN(C)c1ccc(/C=N/N2CCN(Cc3ccccc3Cl)CC2)cc1`, the “viability” value is 106% (inactive). `CCOc1cc(/C=C2\SC(=O)N=C2N)ccc1O`: the “viability” value is 92.6% (inactive). On to `C=CCN(CC=C)C(=O)C1CCN(Cc2ccc(OCc3ccccc3)cc2)CC1`, for which the “viability” value is 88.6% (inactive). Next, `CC1=CC(C)(C)N(C(=O)CNC2CCCC2)c2cc(C)ccc21`: 85.7% (inactive). Next, `COc1ccc(N2CCN(C(=O)NC3CCCCC3)CC2)cc1`: 100% (inactive). Next, `COc1cc(/C=N\NC(=O)c2c(C)nc3cc(C)ccn23)ccc1O`: 97% (inactive); `COc1ccc(O/C(=N\S(=O)(=O)c2ccccc2)c2ccccc2)cc1`: 103% (inactive). Turning to `COc1ccc(C=C2C(=O)c3ccccc3C2=O)cc1O`, the “viability” value was 89% (inactive). For `O=C(NN=Cc1ccc(O)cc1O)c1ccccc1NS(=O)(=O)c1cccs1` the value was 97.2% (inactive); for `COc1ccc(Nc2ccc3ccccc3c2)cc1`, 91% (inactive). For `O=C1C(Cl)=C(NCCc2ccccc2)C(=O)c2ccccc21` the value was 95.7% (inactive). For `CN(C)c1ccc(NC(=O)CN2C(=O)c3ccccc3C2=O)cc1` the value was 101% (inactive); for `O=S1(=O)N=C(Nc2ccc(O)cc2)c2ccccc21`, 99.3% (inactive); for `O=C(CNC(=O)c1cccnc1)N/N=C/c1ccc(O)cc1O`, 98.5% (inactive).

As for `COc1cc(/C=C/C(=O)OCC(=O)c2ccc[nH]2)ccc1O`, the “viability” value was 97.6% (inactive). For `COCCNCC(=O)Nc1nc(C)cs1` the value was 97.8% (inactive); for `Cc1ccc(CNc2ccc(N3CCOCC3)cc2)s1`, 91.8% (inactive).

`CN(C1CCCCC1)S(=O)(=O)c1cccc2nsnc12`: the “viability” value was 102% (inactive). Next, `COc1cc(/C=N/NC(=O)C2CCN(CC(O)COCc3ccccc3)CC2)ccc1O` (stereo unspecified): 88.3% (inactive); `COc1cc(/C=N/NC(=O)CNC(=O)c2ccco2)ccc1O`: 100% (inactive).

As for `O=C(/C(=C/c1ccccc1)n1cncn1)c1ccc(Cl)cc1Cl`, the “viability” value is 86.1% (inactive).

As to `COc1cc(-c2nc3cnccn3c2Nc2ccc(C)cc2)ccc1O`, the “viability” value was 103% (inactive). For `Cc1ccn2c(Nc3ccc4c(c3)OCO4)c(-c3ccc(O)cc3)nc2c1` the value was 82.2% (inactive); for `CCOc1ccc(N)cc1OC`, 102% (inactive); for `Cc1cc(Cl)cc2sc(=S)[nH]c12`, 92.3% (inactive). With `NC(=S)N/N=C/c1cccc(O)c1O`, the “viability” value was 90.1% (inactive). As for `O=C(CNc1ccc2c(c1)OCO2)N/N=C\c1ccccc1Cl`, the “viability” value was 99.7% (inactive).

For the compound `Cc1ccc(C2CC(=O)N3CN(c4ccc(Br)cc4)CSC3=C2C#N)o1` (stereo unspecified), the “viability” value is 103% (inactive). As for `OC1CCN(C(=S)Nc2ccc(Nc3ccccc3)cc2)CC1`, the “viability” value is 101% (inactive). For `Nc1ccc(N2CCN(c3ccc(Cl)c(Cl)c3)CC2)cc1` the value was 105% (inactive); for `CCN(Cc1ccncc1)Cc1ccc(OC)c(OC)c1`, 97.9% (inactive); for `COc1ccc(NC2CCCN(C(=O)COc3ccc(Cl)cc3C)C2)cc1OC` (stereo unspecified), 96.1% (inactive).

For the compound `COc1ccc(NC(=O)n2ncc3c(C)cccc32)cc1OC`, the “viability” value is 102% (inactive). Turning to `CCCC(=Nc1ccc(N)cc1)C1=C(O)C(C(=O)OC)C(C)(C)CC1=O` (stereo unspecified), the “viability” value was 99.8% (inactive).

`COC(=O)NCC(c1ccc2c(c1)OCO2)N1CCN(c2ccc(OC)cc2)CC1` (stereo unspecified): the “viability” value is 101% (inactive). Next, `COc1ccc(N2CCN(C(CNC(=O)CC(C)(C)C)c3ccc4c(c3)OCO4)CC2)cc1` (stereo unspecified): 99% (inactive); `COc1cc2c(cc1N)-c1ccc(N)cc1C2=O`: 89% (inactive); `COc1cc(/C=C/CN2CCN(Cc3ccc(C)o3)C(CCO)C2)ccc1O` (stereo unspecified): 99.8% (inactive). Next, `COc1ccc(/C=N/NC(=O)c2cc[n+]([O-])cc2)cc1O`: 102% (inactive). Next, `Cc1ccc(O)c(C=Nc2ccc3[nH]ncc3c2)c1`: 95.6% (inactive). `Nc1ccc2nc(C3CCCCC3)[nH]c2c1`: the “viability” value was 98.5% (inactive). Take `CCOC(=O)C1Nc2ccc(C(=O)O)cc2C2C=CCC12` (stereo unspecified): the “viability” value was 102% (inactive).

For `CCOc1cc(/C=N/N2CCN(Cc3ccccc3)CC2)ccc1O`, the “viability” value is 98.8% (inactive). For `Cc1sc2nc(CN3CCOCC3)nc(N3CCOCC3)c2c1C` the value was 96.9% (inactive); for `O=S(=O)(Nc1ccccc1F)c1cccc(NC(=S)NCCN2CCOCC2)c1`, 98.2% (inactive); for `CCN(CC)c1ccc(NC(=O)CN(C)Cc2cccs2)cc1`, 88.1% (inactive).

As to `CN(C)S(=O)(=O)c1cc(NC(=O)CNCCN2CCOCC2)ccc1Cl`, the “viability” value was 101% (inactive). For `O=C1/C(=C\c2ccccc2)CN(C(=O)CCN2CCCCC2)C/C1=C/c1ccccc1` the value was 134% [at 50 µM] (inactive). For `COc1cc(/C=N/NC(=O)c2cc(C)oc2C)ccc1O` the value was 89.2% (inactive); for `COC(=O)/C(=C/Nc1ccc(O)cc1)[N+](=O)[O-]`, 96.5% (inactive); for `Nc1ccc2c(c1)Cc1cc(N)c(Cl)cc1-2`, 93.7% (inactive). For `COc1cc(C(C)n2nnc3ccccc32)ccc1O` (stereo unspecified) the value was 91% (inactive). `COc1ccccc1OCCCCCCN1CCOCC1`: the “viability” value was 97.8% (inactive). In the case of `COCCNC(=S)Nc1cc(OC)c(OC)cc1C#N`, the “viability” value is 99.9% (inactive).

Consider `Cc1cc(O)ccc1Nc1nc(-c2cccs2)cs1`, for which the “viability” value was 98% (inactive).

`Oc1ccc(-c2csc(Nc3ccccn3)n2)cc1`: the “viability” value was 95.4% (inactive).

In the case of `NS(=O)(=O)c1ccc(Nc2nc(-c3ccc(O)cc3)cs2)cc1`, the “viability” value was 83.6% (inactive). Next, `Cc1ccnc(Nc2nc(-c3ccc(O)cc3)cs2)c1`: 91.6% (inactive); `Cc1cc(NS(=O)(=O)c2ccc(Nc3nc(-c4ccc(O)cc4)cs3)cc2)no1`: 89.7% (inactive). Next, `CC(=O)Nc1cccc(-c2csc(NCc3ccccc3)n2)c1`: 93.2% (inactive); `Cc1nc2ncccn2c1-c1csc(Nc2ccc(O)cc2)n1`: 102% (inactive); `CC(C)Oc1ccc(OCCn2c(=S)[nH]c3c(N)ncnc32)cc1`: 96.8% (inactive). For `CSc1ccccc1NC(=O)CN(C)C(C)C(=O)NCc1ccc2c(c1)OCO2` (stereo unspecified) the value was 93.6% (inactive). For `COc1cc(/C=C/C(=O)OCC(=O)Nc2ccc3c(c2)OCO3)ccc1O`, the “viability” value is 105% (inactive). In the case of `Nn1c(=S)[nH]c2sc3c(c2c1=O)CCCC3`, the “viability” value was 90.2% (inactive). Next, `Cc1cc(C)c(OCC(O)CN2CCN(C(=O)c3ccccc3)CC2)c(C)c1` (stereo unspecified): 97.2% (inactive); `COc1nc(Nc2ccc(O)cc2)nc(OC(C(F)(F)F)C(F)(F)F)n1`: 86.8% (inactive); `O=C(c1cccc(F)c1)N1CCN(Cc2cccc(Br)c2)CC1`: 94.4% (inactive). Next, `OCCN1CCN(C(=S)Nc2cccc(C(F)(F)F)c2)CC1`: 89.7% (inactive); `N#CC1=C(S)N(c2ccc(F)cc2)C(c2cccs2)NC1=O` (stereo unspecified): 98.2% (inactive); `O=C(O)c1ccc(-c2ccc(/C=c3/sc4nc5ccccc5n4c3=O)o2)cc1Cl`: 104% (inactive).

As for `O=S(=O)(c1ccc2ccccc2c1)N1CCN(C2CCN(Cc3ccccc3)CC2)CC1`, the “viability” value was 95.2% (inactive).

Take `O=C(CCCCCNC(=O)c1ccccc1)N/N=C/c1ccc(O)cc1O`: the “viability” value was 94.8% (inactive).

Take `O=S(=O)(O)c1cc(Cl)cc(N=Nc2ccc(O)cc2O)c1O`: the “viability” value was 99.5% (inactive). For `CCc1cc(-c2n[nH]c(CCC(=O)O)c2-c2nc3ccccc3n2C)c(O)cc1O` the value was 102% (inactive); for `COc1ccc2c(c1)Sc1ccccc1N2`, 99.8% (inactive).

`Cn1cnc2cc(NCc3ccccc3O)ccc21`: the “viability” value is 99.7% (inactive). Next, `CCN(CC)c1ccc(N=Cc2ccccc2[N+](=O)[O-])cc1`: 89.2% (inactive); `CC(=O)OCCNc1cc(N2CCN(C)CC2)c2noc3c2c1C(=O)c1ccccc1-3`: 89.7% (inactive); `CCOc1cc(/C=N\n2nnnc2N)ccc1O`: 101% (inactive). Next, `CCOc1cc(/C=N/NC(=O)CCn2nc(C)cc2C)ccc1O`: 110% (inactive); `CCN(CC)c1ccc(NC(=O)COC(=O)Cc2ccsc2)cc1`: 101% (inactive); `Nc1c(/C=C2/C=CC(=O)C(O)=C2)c(=O)nc2sc(CC(=O)N3CCCC3)nn12`: 101% (inactive). Next, `CC(=O)Nc1ccc(OC(=O)Cc2ccc(Cl)cc2)cc1`: 101% (inactive). Regarding `OCCCNC(=S)Nc1ccc(Nc2ccccc2)cc1`, the “viability” value was 99.7% (inactive).
